Measured values published in PubChem BioAssay (NCATS).
Results filed as inconclusive are left out. Values without a mark were called inactive. Active and inactive are the calls of the source. The call rests on the fitted dose curve; in most records, active means well fitted curve in the direction sought with a large enough effect; inconclusive means small, poorly fitted or top-dose-only effect, or another doubt; inactive means no such curve, though single readings can be large; an effect the other way counts as inactive or inconclusive.

Experiment: qHTS of pediatric cancer cell lines to identify multiple opportunities for drug repurposing: Primary screen for NB1643 cells (AID 1347099); further: nearly all actives have a fitted effect of over 50% in size;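 on activity change, negative = cytotoxic: plate controls were DMSO neutral control for no effect and bortezomib positive control for full effect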
Settings: NB1643 neuroblastoma viability, CellTiter-Glo luminescence, 48 h; series mostly up to 46 µM; activity change, negative = cytotoxic: at the top concentration
Method in brief: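 Cells seeded at 500-1,000 cells/well in growth media, rested 5 hours at 37 degrees C, 5% CO2, then dosed; MIPE compounds at 11-point (from 0.78 nM) and NPC at 8-point (from 0.59 nM) final concentrations. Viability by CellTiter-Glo luminescence after 48 hours.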
Potency means the concentration at half of the fitted maximal effect.

SMILES	Potency	activity change, negative = cytotoxic
O=C(O)c1ccc(O)c2ncc(N3CCOCC3)cc12	23.5 µM (active)	
COc1ccc(-c2oc3c(CC=C(C)C)c(O)cc(O)c3c(=O)c2O)cc1	14.8 µM (active)	
CN(C)CCN(Cc1ccc(Cl)cc1)c1ccccn1	14.8 µM (active)	
CCCCN(CCCC)CC(O)c1cc(Cl)cc2c1-c1ccc(Cl)cc1C2=Cc1ccc(Cl)cc1 (stereo not drawn)		8.8%
CON(C)C(=O)N1N=C(c2cc(F)ccc2F)S[C@]1(CCCN)c1ccccc1		-27.7%
NC(N)=Nc1nc(CSCCC(N)=NS(N)(=O)=O)cs1	8.33 µM (active)	
O=C1NC(=O)C(=Cc2ccc(-c3ccc(F)cc3O)o2)S1		37.7%
CO[C@H]1/C=C\O[C@@]2(C)Oc3c(C)c(O)c4c(O)c(c(C=NN5CCN(C6CCCC6)CC5)c(O)c4c3C2=O)NC(=O)C(C)=CC=C[C@H](C)[C@H](O)[C@@H](C)[C@@H](O)[C@@H](C)[C@H](OC(C)=O)[C@H]1C	0.0105 µM (active)	
CNC(=O)c1ccc2c(C(=Nc3cccc(CN(C)C)c3)c3ccccc3)c(O)[nH]c2c1	16.6 µM (active)	
COc1cc([C@H]2Oc3cc([C@H]4Oc5cc(O)cc(O)c5C(=O)[C@H]4O)ccc3O[C@H]2CO)ccc1O	23.5 µM (active)	
CC(C)[C@H](O)C(=O)N[C@@H](C)C(=O)N[C@@H]1C(=O)N(C)CCc2ccccc21	20.9 µM (active)	
CN1N=C(N)c2cn([C@@H]3O[C@H](COP(=O)(O)O)[C@@H](O)[C@@H]3O)c3ncnc1c23	16.6 µM (active)	
CCNC(=O)Nc1ccc(Oc2ncnc(N)c2C=NOC)cc1Cl		1.37%
O=C(O)Cc1cccc(OCCCN(Cc2cccc(C(F)(F)F)c2Cl)CC(c2ccccc2)c2ccccc2)c1		-3.52%
CN1CC(=O)NC1=NC(=O)Nc1cccc(Cl)c1	4.69 µM (active)	
O=c1[nH]c(=O)n([C@H]2C[C@@H](O)[C@@H](CO)O2)cc1I		-24.3%
CCC(=O)OCC(=O)[C@@]1(OC(=O)CC)[C@@H](C)C[C@@H]2[C@H]3CCC4=CC(=O)C=C[C@]4(C)[C@@]3(F)[C@@H](O)C[C@@]21C	2.35 µM (active)	
CC(C)C[C@H](NC(=O)c1cc2ccccc2s1)C(=O)N1CCN(C(=O)[C@H](CO)NS(=O)(=O)c2ccc(Cl)cc2Cl)CC1	23.5 µM (active)	

SMILES	Potency	activity change, negative = cytotoxic
CNc1nc(Nc2ccc(C(=O)N3CCOCC3)cc2OC)ncc1Cl	4.69 µM (active)	
CC1(C)[C@H]2CC[C@]3(C)[C@@H](C(=O)C=C4[C@@H]5C[C@@](C)(C(=O)O)CC[C@]5(C)CC[C@]43C)[C@@]2(C)CC[C@@H]1O		-5.03%
N#CC(=C1Nc2ccccc2S1)c1ccnc(OCc2ccc(CN3CCOCC3)cc2)n1	0.0526 µM (active)	
CNC1CCC(N(Cc2cccc(-c3ccncc3)c2)C(=O)c2sc3ccccc3c2Cl)CC1 (stereo not drawn)	20.9 µM (active)	
CC[C@H](C=C[C@@H](C)[C@H]1CC[C@H]2[C@@H]3CC=C4C[C@@H](O)CC[C@]4(C)[C@@H]3CC[C@]12C)C(C)C		-15.2% [at 16.1 µM]
N#CC(c1ccc(Cl)cc1)c1c(Cl)cc(-n2ncc(=O)[nH]c2=O)cc1Cl (stereo not drawn)	18.7 µM (active)	
CN1CCN(c2ncc(-c3cc(Cl)cc(Cl)c3Cl)c(N)n2)CC1	16.6 µM (active)	
CCOc1ccccc1N=Nc1c(C)[nH]n(-c2nc(-c3ccccc3)cs2)c1=O	1.18 µM (active)	
C[C@H](CCC(=O)O)[C@H]1CC[C@H]2[C@H]3[C@@H](CC[C@]12C)[C@@]1(C)CC[C@@H](O)C[C@H]1C[C@@H]3O		-0.973%
Nc1[nH]nc2nnc(-c3c(-c4ccccc4)nn4ccccc34)cc12	1.87 µM (active)	
O=C(CC12CC3CC(CC(C3)C1)C2)Nc1cccc2nc(NCCNCCO)ccc12	13.2 µM (active)	
CN1CCC(COc2cnc(-c3cccc(Cn4nc(-c5cccc(C#N)c5)ccc4=O)c3)nc2)CC1		4.99%
Cc1cc(-c2ncc(CC(=O)Nc3ccc(-c4cnccn4)cn3)cc2C)ccn1	16.6 µM (active)	
CCCCC(C)(C)[C@H](O)C=C[C@H]1[C@H](O)CC(=O)[C@H]1CC=CCCCC(=O)O		-6.65%
CCc1cc(-c2n[nH]c(C)c2-c2ccc3c(c2)OCCO3)c(O)cc1O	10.5 µM (active)	
CN[C@@H]1CN(c2ccc3c(=O)c(C(=O)O)cn(-c4nccs4)c3n2)C[C@@H]1OC	1.62 µM (active)	
C[C@H](c1ccc(F)cc1CCCC(=O)O)N(c1cc(F)ccc1F)S(=O)(=O)c1ccc(Cl)cc1	14.8 µM (active)	
CC[C@@H]([C@H](C)O)n1ncn(-c2ccc(N3CCN(c4ccc(OCC5CO[C@@](Cn6cncn6)(c6ccc(F)cc6F)C5)cc4)CC3)cc2)c1=O (stereo partly drawn)	23.5 µM (active)	

Experiment: qHTS of pediatric cancer cell lines to identify multiple opportunities for drug repurposing: Primary screen for BT-12 cells (AID 1347101); further: nearly all actives have a fitted effect of over 25% in size;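 on activity change, negative = cytotoxic: plate controls were DMSO for no effect and bortezomib positive control for full effect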
Settings: BT-12 viability, CellTiter-Glo luminescence, 48 h; series mostly up to 57.3 µM; activity change, negative = cytotoxic: at the top concentration
Method in brief: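 Cells (500-1,000/well) rested 5 h, then received compounds for 48 h; metabolically active cells were measured by CellTiter-Glo luminescence. Final concentrations spanned up to 46 µM (MIPE, 11-point) or 0.59 nM-46 µM (NPC, 8-point) in primary screens, 11-point in follow-ups.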

SMILES	activity change, negative = cytotoxic	Potency
COc1ccc(-c2oc3c(CC=C(C)C)c(O)cc(O)c3c(=O)c2O)cc1	4.99%	
CN(C)CCN(Cc1ccc(Cl)cc1)c1ccccn1	-6.89%	
CCCCN(CCCC)CC(O)c1cc(Cl)cc2c1-c1ccc(Cl)cc1C2=Cc1ccc(Cl)cc1 (stereo not drawn)	2.66%	
CON(C)C(=O)N1N=C(c2cc(F)ccc2F)S[C@]1(CCCN)c1ccccc1		15.3 µM (active)
NC(N)=Nc1nc(CSCCC(N)=NS(N)(=O)=O)cs1	8.63%	
CO[C@H]1/C=C\O[C@@]2(C)Oc3c(C)c(O)c4c(O)c(c(C=NN5CCN(C6CCCC6)CC5)c(O)c4c3C2=O)NC(=O)C(C)=CC=C[C@H](C)[C@H](O)[C@@H](C)[C@@H](O)[C@@H](C)[C@H](OC(C)=O)[C@H]1C		0.137 µM (active)
CNC(=O)c1ccc2c(C(=Nc3cccc(CN(C)C)c3)c3ccccc3)c(O)[nH]c2c1	2.09%	
CC(C)[C@H](O)C(=O)N[C@@H](C)C(=O)N[C@@H]1C(=O)N(C)CCc2ccccc21	2%	
CCNC(=O)Nc1ccc(Oc2ncnc(N)c2C=NOC)cc1Cl	3.9%	
O=C(O)Cc1cccc(OCCCN(Cc2cccc(C(F)(F)F)c2Cl)CC(c2ccccc2)c2ccccc2)c1		24.3 µM (active)
CCC(=O)OCC(=O)[C@@]1(OC(=O)CC)[C@@H](C)C[C@@H]2[C@H]3CCC4=CC(=O)C=C[C@]4(C)[C@@]3(F)[C@@H](O)C[C@@]21C		6.11 µM (active)
CC(C)C[C@H](NC(=O)c1cc2ccccc2s1)C(=O)N1CCN(C(=O)[C@H](CO)NS(=O)(=O)c2ccc(Cl)cc2Cl)CC1		0.001 µM (active)
CNc1nc(Nc2ccc(C(=O)N3CCOCC3)cc2OC)ncc1Cl	3.06%	
CC1(C)[C@H]2CC[C@]3(C)[C@@H](C(=O)C=C4[C@@H]5C[C@@](C)(C(=O)O)CC[C@]5(C)CC[C@]43C)[C@@]2(C)CC[C@@H]1O	-2.08%	
N#CC(=C1Nc2ccccc2S1)c1ccnc(OCc2ccc(CN3CCOCC3)cc2)n1		0.172 µM (active)
CNC1CCC(N(Cc2cccc(-c3ccncc3)c2)C(=O)c2sc3ccccc3c2Cl)CC1 (stereo not drawn)		30.6 µM (active)
CC[C@H](C=C[C@@H](C)[C@H]1CC[C@H]2[C@@H]3CC=C4C[C@@H](O)CC[C@]4(C)[C@@H]3CC[C@]12C)C(C)C	7.27% [at 20.1 µM]	
N#CC(c1ccc(Cl)cc1)c1c(Cl)cc(-n2ncc(=O)[nH]c2=O)cc1Cl (stereo not drawn)		21.7 µM (active)
CN1CCN(c2ncc(-c3cc(Cl)cc(Cl)c3Cl)c(N)n2)CC1		4.32 µM (active)
CCOc1ccccc1N=Nc1c(C)[nH]n(-c2nc(-c3ccccc3)cs2)c1=O	5.4%	
C[C@H](CCC(=O)O)[C@H]1CC[C@H]2[C@H]3[C@@H](CC[C@]12C)[C@@]1(C)CC[C@@H](O)C[C@H]1C[C@@H]3O	-31.3%	
Nc1[nH]nc2nnc(-c3c(-c4ccccc4)nn4ccccc34)cc12		6.85 µM (active)
CN1CCC(COc2cnc(-c3cccc(Cn4nc(-c5cccc(C#N)c5)ccc4=O)c3)nc2)CC1	11.2%	
Cc1cc(-c2ncc(CC(=O)Nc3ccc(-c4cnccn4)cn3)cc2C)ccn1		6.85 µM (active)
CN[C@@H]1CN(c2ccc3c(=O)c(C(=O)O)cn(-c4nccs4)c3n2)C[C@@H]1OC		9.43 µM (active)
C[C@H](c1ccc(F)cc1CCCC(=O)O)N(c1cc(F)ccc1F)S(=O)(=O)c1ccc(Cl)cc1	-1.37%	
CC[C@@H]([C@H](C)O)n1ncn(-c2ccc(N3CCN(c4ccc(OCC5CO[C@@](Cn6cncn6)(c6ccc(F)cc6F)C5)cc4)CC3)cc2)c1=O (stereo partly drawn)		21.7 µM (active)
